PAFAH1B2 inh = PAFAH1B2 enzyme inhibitors, primary screen, biochemical, fluorescence polarization, human. recombinant PAFAH1B2, FP-rhodamine activity probe. Platelet-activating factor acetylhydrolase IB subunit alpha2 (Homo sapiens), P68402. 340,000 compounds, 1.2% hits. inhibition, % at 3.39 µM;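 active = inhibition above the mean of all tested compounds plus 3 SD, cut at about 24% in these data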;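 also: 0% = enzyme with DMSO and 100% = wells lacking PAFAH1B2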
PP1 counter = PP1-alpha phosphatase inhibitors, primary screen, counter-screen for PP5 inhibitor project, biochemical, fluorescence, OMFP substrate, single point | inhibition, % at 6.7 µM | purified PP1alpha | 320,000 compounds, 0.9% hits;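 active = inhibition above the mean inhibition of all tested compounds plus 3 SD, computed separately for each screening campaign, cut at about 15% in these data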
PP5 primary = PP5 phosphatase inhibitors, primary screen, biochemical, fluorescence; Serine/threonine-protein phosphatase 5 (Homo sapiens), P53041; purified PP5c, OMFP substrate fluorescence; inhibition, % at 6.7 µM; 320,000 compounds, 0.18% hits; AID 1987, 2009;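 active = inhibition above the campaign's mean inhibition across all tested compounds plus 3 SD, cut at about 9.5% in these data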;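 also: 0% = DMSO only and 100% = 100 µM cantharidin control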
PAFAH2 inh = PAFAH2 enzyme inhibitors, primary screen, biochemical, fluorescence polarization, human | recombinant PAFAH2, FP-rhodamine activity probe | inhibition, % at 3.39 µM | 340,000 compounds, 0.99% hits | AID 492956, 2010;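 active = inhibition above the mean over all tested compounds plus 3 SD, cut at about 30% in these data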;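 also: inhibitors block probe labeling of enzyme so polarization drops; 0% = enzyme with DMSO and 100% = wells lacking PAFAH2 protein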
PAFAH1B3 inh = PAFAH1B3 enzyme inhibitors, primary screen, biochemical, fluorescence polarization, human | recombinant PAFAH1B3, FP-rhodamine probe | inhibition, % at 3.39 µM | 340,000 compounds, 0.28% hits | AID 492972, 2010;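 active = inhibition above the screen-wide average of all tested compounds plus 3 SD, cut at about 25% in these data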;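 also: 0% = enzyme with DMSO only and 100% = wells lacking PAFAH1B3 protein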
pPAFAH FP inh = pPAFAH enzyme inhibitors, primary screen, biochemical, fluorescence polarization, human; Platelet-activating factor acetylhydrolase (Homo sapiens), Q13093; recombinant pPAFAH, FP-rhodamine probe fluorescence polarization; inhibition, % at 3.39 µM; 330,000 compounds, 1.5% hits;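 active = inhibition above the mean inhibition across the screen plus 3 SD, cut at about 25% in these data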;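 also: inhibitors block binding of the rhodamine activity-based probe so polarization drops; 0% = enzyme with DMSO and 100% = wells lacking pPAFAH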
Target sequence (Q13093 whole entry, looked up): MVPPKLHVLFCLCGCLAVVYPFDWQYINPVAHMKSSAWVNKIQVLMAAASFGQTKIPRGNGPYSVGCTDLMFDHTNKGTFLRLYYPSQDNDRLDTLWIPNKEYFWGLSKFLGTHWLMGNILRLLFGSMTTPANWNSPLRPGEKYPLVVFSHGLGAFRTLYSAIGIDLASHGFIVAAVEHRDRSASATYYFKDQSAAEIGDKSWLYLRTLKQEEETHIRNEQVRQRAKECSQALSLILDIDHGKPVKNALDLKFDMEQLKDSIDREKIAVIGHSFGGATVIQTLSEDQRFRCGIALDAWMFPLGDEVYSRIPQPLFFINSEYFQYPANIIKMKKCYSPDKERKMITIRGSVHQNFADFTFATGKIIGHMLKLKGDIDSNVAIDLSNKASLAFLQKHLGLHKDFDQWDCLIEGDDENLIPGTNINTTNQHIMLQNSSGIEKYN
PP1 inh confirm = PP1 phosphatase inhibitors, confirmation, biochemical, fluorescence, OMFP substrate, triplicate; 1,900 compounds, 52% hits; inhibition, % at 6.7 µM; purified PP1alpha; shares compounds with PP1 counter;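 active = mean PP1 inhibition above a set limit taken from the earlier primary screen, cut at about 15% in these data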
PP5 counter = PP5 phosphatase inhibition by PP1 hits, confirmation, counter-screen for PP1 inhibitor project, biochemical, fluorescence, triplicate; inhibition, % at 6.7 µM; 1,900 compounds, 4% hits; purified PP5c, OMFP fluorescence; shares compounds with PP1 counter;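 active = mean PP5 inhibition over triplicate wells above about 9.5% taken from the earlier PP1 screen, limit read from the data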
* hit, by the source's call; nt = not tested or not shown. Most compounds without a hit are left out; they make up all but 3.4% or so of the library.

SMILES	PAFAH1B2 inh	PP1 counter	PP5 primary	PAFAH2 inh	PAFAH1B3 inh	pPAFAH FP inh	PP1 inh confirm	PP5 counter
CN(N=Cc1cccc2cccnc12)c1ccc([N+](=O)[O-])cc1[N+](=O)[O-]	4.6	nt	nt	6.4	5.8	nt	nt	nt
CCC(=O)Nc1c(C#N)c2nc3ccccc3nc2n1-c1ccc(C)cc1	3.2	nt	nt	2.6	6.3	nt	nt	nt
CCOC(=O)C1=C(COC(=O)CNS(=O)(=O)c2ccc(NC(C)=O)cc2)NC(=O)NC1C (stereo unspecified)	1.8	nt	nt	-8.4	-4.3	nt	nt	nt
CCOC(=O)Cc1c(C)nc2c(-c3cccc(Br)c3)cnn2c1C	2.7	2.0	0.8	-5.5	10.8	-0.3	nt	nt
CC1Cc2cc(/C(O)=C3/C(=O)C(=O)N(CCCn4ccnc4)C3c3ccc(Br)cc3)ccc2O1 (stereo unspecified)	-1.5	26.3*	1.2	4.1	1.3	3.7	31.3*	1.0
CCCCCCCCCCCCCCCC(=O)OC(CC(=O)O)C[N+](C)(C)C (stereo unspecified)	0.6	5.3	3.5	2.9	-1.0	16.7	nt	nt
NC(=O)CC(NC(=O)Cc1ccc(Br)cc1)c1ccc(NCCc2ccccc2F)c([N+](=O)[O-])c1 (stereo unspecified)	1.3	24.1*	2.6	-9.7	-9.0	-0.3	24.6*	-1.3
Cc1cccc(NC(=O)C2CCCN(c3ncnc4c3nc3n4CCCCC3)C2)n1 (stereo unspecified)	-0.9	-3.0	-1.3	1.5	0.2	-0.1	nt	nt
O=C(Nc1nc(-c2nc3ccccc3s2)cs1)C1CC1	4.4	23.9*	1.5	6.6	6.6	0.1	25.9*	0.4
COc1ccc(N2C(=O)C(CC(N)=O)N(NC(=O)CCc3ccccc3)C2=O)cc1 (stereo unspecified)	1.4	-4.9	-0.6	-3.2	2.9	0.4	nt	nt
CC(C)(C)C(=O)Nc1cccc(-c2nc3ccccc3[nH]2)c1	2.1	23.1*	1.1	-2.9	2.1	1.4	-1.0	-3.4
COc1ncccc1C(=O)N1CCCC(N2CCN(c3cccc(Cl)c3)CC2)C1 (stereo unspecified)	2.1	49.4*	1.9	-0.9	2.1	1.1	-7.4	-6.5
C#CCn1c(=NC(=O)c2cc(Cl)sc2Cl)sc2cc(S(N)(=O)=O)ccc21	-12.8	19.1*	1.9	-21.6	-18.3	-3.9	25.4*	-0.9
Cc1cc(N/N=C/c2ccccc2)nc(NCc2ccccc2)n1	-11.5	5.8	3.0	2.5	11.8	3.3	nt	nt
CCOC(=O)CN1C(=O)N[C@@H](c2ccco2)C(C(C)=O)=C1C	0.4	-2.0	-0.4	-4.3	-0.3	2.8	nt	nt
Cc1ccsc1/C=C/c1ccc2cccc(O)c2n1	1.6	20.8*	4.5	-3.1	4.5	11.5	19.2*	-0.4
Cc1c(C(C)(C)O)[nH]c2cc(C(F)(F)F)ccc12	7.3	-4.0	1.9	1.9	1.1	0.9	nt	nt
O=C(/C=C/c1ccc(OC(F)F)cc1)OCC(=O)N1CCc2ccccc21	1.2	-4.3	-1.4	4.6	3.8	0.9	nt	nt
CCCCOC(=O)c1ccc(NC(=O)c2ccccc2OC)cc1	-6.3	63.8*	6.8	-6.5	-5.5	-2.2	1.5	1.7
COC(=O)CCC(=O)OC1(C)C(=O)C2=CN(c3ccc(OC)cc3)C(c3ccc(OC)cc3)=CC2=C(Br)C1=O (stereo unspecified)	-1.5	19.8*	3.6	7.5	6.4	22.4	15.7*	20.2*
COC(=O)c1cc2sccc2n1CC(=O)N(C)c1ccccc1	2.8	43.5*	3.7	4.6	1.6	6.7	1.9	0.0
CC(C)OC(=O)CC(=O)c1sc2nc3c(cc2c1N)CN(C)CC3	nt	23.3*	4.7	nt	nt	13.7	7.5	20.0*
